Laboratory results from PubChem BioAssay (EPA / NIEHS).
Active and inactive are the calls of the source. Rule for the calls: active = hit-call score of the fitted dose curve at least 0.9, where 1 is the maximum; inactive = score below 0.9.

The compounds below were run against Estrogen receptor (Homo sapiens) (UniProt P03372) (assay: OT_ERa_GFPERaERE_0480: Odyssey Thera (OT) 8-hour HeLa Transcription Induction Assay for Estrogen Receptor (AID 2283381)).
Experimental: OT_ERa_GFPERaERE_0480 is a cell-based, single-readout assay that uses HeLa, a human cervix cell line, with measurements taken at 8 hours after chemical dosing in a 384-well plate.OT_ERa_GFPERaERE_0480 is one of one assay component(s) measured or calculated from the OT_ERa_GFPERaERE_0480 assay. It is designed to make measurements of fluorescent protein induction, a form of inducible reporter, as detected with optical microscopy: fluorescence microscopy signals by Microscopy technology.Data from the assay component OT_ERa_GFPERaERE_0480 was analyzed into 1 assay endpoint. This assay endpoint, OT_ERa_EREGFP_0480, was analyzed in the positive analysis fitting direction relative to DMSO as the negative control and baseline of activity. Using a type of inducible reporter, measures of receptor for gain-of-signal activity can be used to understand the reporter gene at the pathway-level as they relate to the gene ESR1. Furthermore, this assay endpoint can be referred to as a primary readout, because the performed assay has only produced 1 assay endpoint. To generalize the intended target to other relatable targets, this assay endpoint is annotated to the nuclear receptor intended target family, where the subfamily is steroidal.
All assay endpoints are quantified using high content image analysis algorithms.

Sequence of Estrogen receptor (Homo sapiens) (P03372 whole entry, looked up): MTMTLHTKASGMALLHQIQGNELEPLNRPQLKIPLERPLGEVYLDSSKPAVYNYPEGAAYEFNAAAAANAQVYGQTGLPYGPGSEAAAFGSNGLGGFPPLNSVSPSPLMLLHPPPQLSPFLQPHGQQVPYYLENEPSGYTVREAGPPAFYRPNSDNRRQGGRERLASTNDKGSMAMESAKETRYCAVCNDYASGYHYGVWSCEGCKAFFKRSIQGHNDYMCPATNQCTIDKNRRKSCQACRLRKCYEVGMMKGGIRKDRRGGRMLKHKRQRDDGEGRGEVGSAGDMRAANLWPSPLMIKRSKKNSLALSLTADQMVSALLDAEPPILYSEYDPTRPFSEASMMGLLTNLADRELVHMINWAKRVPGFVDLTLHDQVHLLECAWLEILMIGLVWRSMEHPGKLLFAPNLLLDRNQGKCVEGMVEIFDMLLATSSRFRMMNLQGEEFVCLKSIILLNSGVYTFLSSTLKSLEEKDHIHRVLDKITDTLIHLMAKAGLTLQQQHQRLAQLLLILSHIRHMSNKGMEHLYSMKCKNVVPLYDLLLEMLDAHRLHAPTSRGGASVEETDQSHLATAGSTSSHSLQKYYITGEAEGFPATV

Row | SMILES | outcome | AC50
1 | OC[C@H]1O[C@@](CO)(O[C@H]2O[C@H](CO)[C@@H](O)[C@H](O)[C@H]2O)[C@@H](O)[C@@H]1O | inactive | 
2 | Nc1ccn([C@@H]2O[C@H](CO)[C@@H](O)[C@@H]2O)c(=O)n1 | inactive | 
3 | O=C(O)c1cccc(C(=O)O)c1 | inactive | 
4 | CCCOc1ccc(S(=O)(=O)N2CCN(CC)CC2)cc1-c1nc2c(CC)n(Cc3ccccn3)nc2c(=O)[nH]1 | inactive | 
5 | C[C@@H](Oc1ccc(CNC(=O)c2cccnc2Oc2ccc3c(c2)OCO3)c(F)c1)C(=O)O | inactive | 
6 | CCn1nc(C)c2c1C(=O)NCC(c1ccc(O)cc1)=N2 | inactive | 
7 | O=S(=O)(O)c1ccc(N=Nc2c(O)ccc3cc(S(=O)(=O)O)ccc23)cc1 | inactive | 
8 | Cc1cccc(O)c1C | inactive | 
9 | CCN(CC)C(=S)SSC(=S)N(CC)CC |  | 92.5 µM (active)
10 | NNC(=O)c1ccncc1 | inactive | 
11 | Cn1cc[nH]c1=S | inactive | 
12 | CC[C@H](C)C(=O)O[C@H]1C[C@H](O)C=C2C=C[C@H](C)[C@H](CC[C@@H](O)C[C@@H](O)CC(=O)O)[C@H]21 | inactive | 
13 | c1ccc2ncccc2c1 | inactive | 
14 | Cc1nc(-c2ccccn2)ncc1C(=O)Nn1cc(C)c2cc(F)ccc21 | inactive | 
15 | OCc1ccccc1 | inactive | 
16 | OC(Cn1cncn1)(Cn1cncn1)c1ccc(F)cc1F | inactive | 
17 | CCCCCCCCCCCCCCCCOS(=O)(=O)O | inactive | 
18 | CCCCCOC(C)=O | inactive | 
19 | O=C(NO)C1(NS(=O)(=O)c2ccc(Oc3ccc(F)cc3)cc2)CCOCC1 | inactive | 
20 | CCCCCCCC1CCC(=O)O1 (stereo not given) | inactive | 

Row | SMILES | outcome | AC50
21 | OC[C@H]1O[C@@H]2O[C@H]3[C@H](O)[C@@H](O)[C@@H](O[C@H]4[C@H](O)[C@@H](O)[C@@H](O[C@H]5[C@H](O)[C@@H](O)[C@@H](O[C@H]6[C@H](O)[C@@H](O)[C@@H](O[C@H]7[C@H](O)[C@@H](O)[C@@H](O[C@H]1[C@H](O)[C@H]2O)O[C@@H]7CO)O[C@@H]6CO)O[C@@H]5CO)O[C@@H]4CO)O[C@@H]3CO | inactive | 
22 | CC(C)c1nnc2ccc(-c3ocnc3-c3cc(F)ccc3F)cn12 | inactive | 
23 | NC(=O)N(O)[C@@H]1COc2cc(OCc3ccccc3)ccc21 | inactive | 
24 | O=c1[nH]cnc2c1ncn2[C@H]1CC[C@@H](CO)O1 | inactive | 
25 | C[C@]12C=CC(=O)C=C1CC[C@H]1[C@@H]3C[C@@H](O)[C@](O)(C(=O)CO)[C@@]3(C)C[C@H](O)[C@@]12F | inactive | 
26 | CCCCC(CC)C(=O)OCCOCCOCCOC(=O)C(CC)CCCC (stereo not given) | inactive | 
27 | O=C1CN(N=Cc2ccc([N+](=O)[O-])o2)C(=O)N1 | inactive | 
28 | CCCCCCOC(=O)CC(CC(=O)OCCCCCC)(OC(=O)CCC)C(=O)OCCCCCC | inactive | 
29 | CCc1ccc(O)c(C(C)(C)C)c1 | inactive | 
30 | CCc1cccc(CC)c1N | inactive | 
31 | CC(C)CCCCCCOC(=O)C1CCCCC1C(=O)OCCCCCCC(C)C (stereo not given) | inactive | 
32 | CC(C)C(=O)Nc1ccc([N+](=O)[O-])c(C(F)(F)F)c1 | inactive | 
33 | c1ccc(C(O[C@@H]2CCCN(CCc3ccc4c(c3)OCO4)C2)c2ccccc2)cc1 | inactive | 
34 | NC(=O)N1c2ccccc2C=Cc2ccccc21 | inactive | 
35 | CCCCN1C(=O)[C@@H]([C@H](O)C2CCCCC2)NC(=O)C12CCN(Cc1ccc(Oc3ccc(C(=O)O)cc3)cc1)CC2 | inactive | 
36 | Cc1nccn1-c1ccc(Sc2cccc(C3(C(N)=O)CCOCC3)c2)cc1 |  | 17.4 µM (active)
37 | CCOc1ccc2[nH]cc(C(=O)NCc3ccccc3)c(=O)c2n1 | inactive | 
38 | OCCNCCO | inactive | 
39 | CCCCCCCCCC | inactive | 
40 | O=C(O)CO | inactive | 
